Screening results from PubChem BioAssay.
DENV2 CPE rescue: protects cells from dengue virus 2 cytopathic effect; DENV2-infected cells, cytopathic effect rescue, plate reader; CPE inhibition, % at 9.99 µM; 1.7% of 350,000 active; AID 651640; in the data active = CPE inhibition above about 20%, passing the limit was not always enough; tested in BHK-21 cells;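 note: 0% = median of neutral control wells and 100% = median of positive control wells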
ERp5 inh: blocks human ERp5 reductase activity on insulin. Q15084. ERp5 insulin aggregation, absorbance 650 nm, 90 min. inhibition, % at 9.99 µM. 0.05% of 350,000 active;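 active = mean replicate inhibition above about 25%, with every replicate also reaching it, limit read from the data, passing the limit was not always enough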
Target sequence (Q15084 whole entry, looked up): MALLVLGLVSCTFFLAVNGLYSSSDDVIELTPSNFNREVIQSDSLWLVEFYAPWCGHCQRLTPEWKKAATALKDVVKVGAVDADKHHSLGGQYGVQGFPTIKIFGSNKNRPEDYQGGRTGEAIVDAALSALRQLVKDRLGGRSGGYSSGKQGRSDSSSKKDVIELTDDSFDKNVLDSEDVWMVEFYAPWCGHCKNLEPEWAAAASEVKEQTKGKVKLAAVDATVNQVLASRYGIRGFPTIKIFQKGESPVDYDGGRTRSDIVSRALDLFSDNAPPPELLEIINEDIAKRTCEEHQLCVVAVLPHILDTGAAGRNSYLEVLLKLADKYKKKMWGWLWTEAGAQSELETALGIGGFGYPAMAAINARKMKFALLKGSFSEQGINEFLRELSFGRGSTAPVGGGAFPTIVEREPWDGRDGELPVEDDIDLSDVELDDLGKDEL
MLL AF4-AF9 inh: blocks AF4 peptide binding to human AF9; AlphaScreen, biotin-AF4 peptide binding to FLAG-AF9; inhibition, % at 10 µM; 0.47% of 350,000 active;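 active = every replicate reaching a set inhibition limit, whatever the replicate mean, cut at about 25% in these data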;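 note: 0% = plate neutral control median and 100% = total signal loss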
PDI inh: inhibitors of human protein disulfide isomerase. P07237. inhibition, % at 10 µM. AID 588391. 0.052% of 350,000 active. PDI insulin aggregation turbidity, A650, 90 min;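 active = mean inhibition across replicates of 30% or more, whatever share of single replicates reach that level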
ERAP1 HTS inh: blocks human ERAP1 aminopeptidase activity; Q9NZ08; recombinant ERAP1, Leu-AMC fluorescence, 60 min; 0.15% of 340,000 active; AID 652197; inhibition, % at 10.7 µM;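 active = mean replicate inhibition of at least 30%, or all replicates individually reaching that 30% level; inactive = mean below 30% and not every replicate reaching it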;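 note: 0% = neutral control wells and 100% = L-leucinethiol positive control wells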
Active calls of the source: *; ? = inconclusive; . = no result given; ! = repeats disagree. In the library only some 1.8% were active in any assay of this set; here they are far more common.

SMILES	DENV2 CPE rescue	ERp5 inh	MLL AF4-AF9 inh	PDI inh	ERAP1 HTS inh
CCOC(=O)N1CCN(CC(O)COc2ccc(-c3ccccc3)cc2)CC1 (stereo unspecified)	-2	1	-5	-1	-3
CN(C[C@H]1N[C@@H](CO)[C@H]1c1ccc(-c2cccc(F)c2)cc1)C(=O)CC1CC1	20*	-2	-9	.	.
COc1ccccc1NCC(=O)N/N=C(\C)c1ccc(Br)s1	23*	-3	-1	-8	2
COc1ccc2c3c(n(C)c2c1)[C@@H](CO)N(C(=O)c1ccccc1)CC31CCN(C)CC1	9	1	8	.	0
COc1ccc(CN(C)C[C@H]2Oc3c(NS(=O)(=O)c4ccc(C)cc4)cccc3C(=O)N([C@H](C)CO)C[C@@H]2C)cc1	31*	-2	1	.	1
O=C(NCC[C@H]1CC[C@H](NS(=O)(=O)c2cccc(F)c2)[C@H](CO)O1)C1CCC1	-6	-10	-3	.	5
C[C@@H]1CN([C@@H](C)CO)C(=O)c2c(c3ccccc3n2C)-c2ccccc2CO[C@@H]1CN(C)Cc1ccc2c(c1)OCO2	-7	-2	5	.	-3
CN1C(=O)c2cc(NC(=O)C3CCC3)ccc2OC[C@H]2O[C@H](CC(=O)NCC3CCCCC3)CC[C@H]21	?	3	1	.	4
COc1ccc2c3c(n(C)c2c1)[C@H](CO)N(C(=O)NC(C)C)CC31CCN(CC2CCCC2)CC1	40*	-11	-2	.	1
O=C(O)c1ccccc1C(=O)Nc1n[nH]c(=S)s1	-3	3	1	-2	79*
CC(C)C1C(=O)N(Cc2cn(CCC3OCCO3)nn2)CCS(=O)(=O)N1Cc1ccc(-c2ccc(Cl)c(Cl)c2)cc1 (stereo unspecified)	25*	1	-3	-4	0
C[C@@H]1CN([C@@H](C)CO)C(=O)c2cccc(NC(=O)c3ccc(-c4nccs4)cc3)c2O[C@@H]1CN(C)S(C)(=O)=O	24*	-2	-2	.	1
COCC(=O)N1CC2(C1)[C@H](c1ccc(-c3ccccc3)cc1)[C@@H](CO)N2C(C)=O	-9	-2	-2	.	-1
C[C@@H]1CN([C@@H](C)CO)C(=O)Cc2cc(N(C)C)ccc2O[C@@H]1CN(C)Cc1ccc2c(c1)OCO2	9	3	6	.	-1
C[C@H](CO)N1C[C@H](C)[C@@H](CN(C)Cc2ccc(-c3ccccc3)cc2)Oc2c(NC(=O)C3CC3)cccc2C1=O	-3	0	1	.	3
COCC(=O)N1C[C@H]2CON(C)[C@H]2C[C@H]1c1cccc(-c2ccc(C#N)cc2)c1	-6	12	-3	-2	-3
CC[n+]1c(C)sc2c(C)cc(C)cc21	.	11	.	6	21
CO[C@@H]1CN(C)C(=O)c2cc(NC(=O)C3CC3)ccc2OC[C@@H](C)N(Cc2ccc(F)cc2)C[C@H]1C	14	2	3	.	-1
CO[C@H]1CN(C)C(=O)c2ccc(NC(=O)NC(C)C)cc2OC[C@@H](C)N(C(=O)CN(C)C)C[C@@H]1C	13	1	0	.	4
CC(=O)Nc1cccc2ncccc12	32*	8	3	10	7
COc1ccc2c3c([nH]c2c1)[C@@H](CO)N(C(=O)C1CCOCC1)CC31CN(C)C1	90*	.	2	.	.
Cc1noc(C)c1S(=O)(=O)Nc1ccc2c(c1)C(=O)N([C@H](C)CO)C[C@@H](C)[C@H](CN(C)Cc1ccccc1)O2	-15	-2	0	.	-2
O=C(/C=C/c1ccc(N2CCCCC2)c([N+](=O)[O-])c1)c1ccc(O)cc1	9	-1	16	85*	-6
O=C(NC(c1ccc(Cl)cc1)c1cnccn1)C1CCN(Cc2ccc(Oc3ccccc3)cc2)CC1 (stereo unspecified)	84*	1	3	5	4
COc1ccc2c(Cl)c(C(=O)NN)sc2c1	.	-2	.	0	1
Cc1noc(C)c1NC(=O)Nc1ccc2c(c1)CC(=O)N([C@H](C)CO)C[C@H](C)[C@H](CN(C)S(=O)(=O)c1ccc(F)cc1)O2	-4	0	-2	.	1
O=C1c2ccccc2CN1CCSC(=S)N1CCOCC1	21*	7	-2	-18	0
O=c1[nH]c2cc(Cl)c(Br)cc2o1	157*	3	-1	13	-10
